Bioassay records: PubChem BioAssay, several laboratories
CF NFkB inh: inhibitors of cystic fibrosis induced NF-kB; KKLEB NF-kB-GFP reporter, PAF-induced, GFP fluorescence overnight; inhibition, % at 5 µM; actives 0.86% (n = 360,000);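 active = at least 50% inhibition at 5 µM, scaled per plate between neutral and stimulator controls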;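 note: PAF is a Pseudomonas aeruginosa culture filtrate used as stimulus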
KKLEB tox: counter-screen for CF NF-kB inhibitors: cytotoxicity. actives 0.36% (n = 360,000). KKLEB CF airway cells viability, ATPlite luminescence, overnight; active compounds read low; cells stimulated with P. aeruginosa culture filtrate. activity change (cytotoxicity), % at 5 µM;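 active = corrected activity change at or below -50% at 5 µM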
EWS-Fli inh: EWS/Fli transcriptional activity inhibition; AID 651661; actives 0.67% (n = 350,000); inhibition, % at 12.6 µM; A673 NR0B1-luciferase reporter, viability-normalised;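 active = mean inhibition of at least 50% after viability correction, with every replicate also passing that limit; inconclusive = mean reaches 50% but only one of two replicates passes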;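 note: firefly luciferase signal divided by Alamar Blue viability fluorescence both relative to DMSO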
PAX8 reporter: inhibitors of PAX8 transcriptional activity in RMG-I cells; RMG-I TPO-luciferase reporter, SteadyGlo, 24 h; inhibition, % at 12.6 µM; actives 1.2% (n = 360,000);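 active = mean replicate inhibition at least 60% with every replicate also reaching 60%; inconclusive = only one of the two criteria is met; inactive = mean below 60% and not all replicates reaching 60%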;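 note: luciferase light reporting Pax8 driven TPO promoter activity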
Shn3 3UTR inh: Schnurri-3 reporter inhibition in Clone20 osteoblasts; Clone20 osteoblast Shn3 3'UTR firefly luciferase, 24 h; inhibition, % at 12.5 µM; actives 0.52% (n = 360,000);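 active = mean inhibition of at least 75% with every replicate also reaching 75%; inconclusive = mean inhibition at least 75% but some replicate below; inactive = mean inhibition below 75%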
LGR2 antag: Drosophila LGR2 receptor signaling inhibition. AID 720647. HEK293 LGR2, CRE-luciferase, bursicon-stimulated, 4 h. inhibition, % at 9.99 µM. actives 0.35% (n = 380,000);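 active = drop in luminescence signal, shown as inhibition above about 50% in the replicate tests, limit read from the data, passing the limit was not always enough; inconclusive = probably only some replicates passing the limit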;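 note: agonist challenge used bursicon conditioned medium at about half maximal strength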
Hits are given with their value; n = inactive; u = inconclusive; x = not tested or not shown. A selection: hits, their analogues and other compounds. The true share with any hit is near 2%.

SMILES | CF NFkB inh | KKLEB tox | EWS-Fli inh | PAX8 reporter | Shn3 3UTR inh | LGR2 antag
CC(C)C[C@H]1CNC(=S)N1C[C@H]1CCCN1C[C@H](Cc1ccc(O)cc1)N1C[C@H](Cc2ccc(O)cc2)N(CC2CCCCCC2)C1=S | 70.9 | -59.0 | n | 73.0 | n | n
COc1ccc(-c2cc(C(=O)O)c3ccccc3n2)c(OC)c1 | n | n | x | x | n | n
O=C(O)CCCCCCCCCCP(=O)(c1ccccc1)c1ccccc1 | n | n | n | n | n | n
COc1cc(/C=N/Nc2nc(C)nc3c2cnn3-c2ccccc2)ccc1O | n | n | n | n | n | 58
Cc1ccc2nc(-c3ccc(NC(=O)CCS(=O)(=O)c4ccccc4)cc3)sc2c1 | n | n | 70.4 | n | n | n
Cc1ccc(S(=O)(=O)N2CC[C@@H]3[C@H]2c2cc(-c4ccc(C#N)cc4)ccc2N(C)[C@H]3CO)cc1 | x | x | n | n | x | n
C[C@H](CO)N1C[C@H](C)[C@H](CN(C)C(=O)Nc2ccc(C(F)(F)F)cc2)OCCCC[C@H](C)Oc2ccc(NS(=O)(=O)c3ccc(Cl)cc3)cc2C1=O | x | x | n | n | x | n
COc1cccc(-c2cc(C(=O)Nc3ccccc3)c3ccccc3n2)c1 | n | n | n | n | n | n
CCC(=O)Nc1cc(ON=C(C)C)cc([N+](=O)[O-])c1 | n | n | x | n | n | n
COc1cccc(/C=N/NC(=S)Nc2cccc(C(=O)O)c2)c1O | n | n | 61.2 | n | n | 65.9
COc1ccc(C(C)=O)cc1COC(=O)c1ccc(S(=O)(=O)N(C)C)cc1 | n | n | n | n | n | n
C[C@@H](N)C(=O)N[C@H]1CCC2C3CC=C4C[C@@H](O)CC[C@]4(C)C3CC[C@@]21C (stereo partly specified) | n | n | n | n | n | n
CCOC(=O)C1=C(C)NC(C)=C(C(=O)OCC)C1C(=O)OCC(=O)NCc1ccco1 | n | n | n | x | 96 | n
COc1cc(C2C3=C(COC3=O)Oc3cc4c(cc32)OCO4)ccc1OC(C)=O (stereo unspecified) | n | n | n | n | n | n
C[C@@]12C(C[C@H](O)[C@@]34C[C@@H](CCC13)[C@@H](CO)C4=O)[C@](C)(C(=O)O)CC[C@@H]2O (stereo partly specified) | n | n | n | n | n | n
COc1ccc(C#Cc2cccc(-c3nc(C(=O)N[C@@H]4CCN(Cc5ccccc5)C4)cc4c3[C@@H](CCO)N(S(=O)C(C)(C)C)C4)c2)cc1OC (stereo partly specified) | x | x | n | n | x | x
C[C@@H]1CN([C@H](C)CO)C(=O)c2cc(NC(=O)Nc3ccc(C(F)(F)F)cc3)ccc2O[C@@H](C)CCCCO[C@@H]1CN(C)C(=O)Cc1ccccc1 | x | x | n | 71.9 | x | n
C=CCSc1nnc(NC(=O)C2CC(=O)N(c3ccc4c(c3)OCCO4)C2)s1 (stereo unspecified) | n | n | n | 81 | n | n
Cc1ccc(C(C)C)c(OCC(=O)Nc2ccc3c(c2)nc(CCN2CCCCC2)n3C)c1 | n | n | u | 83 | n | n
CCC1CSC(Nc2ccc(C(=O)/C=C/c3ccc(OC)c(OC)c3)cc2)=N1 (stereo unspecified) | n | n | x | n | 87 | n
CO[C@H]1CN(C)C(=O)c2cc(NS(C)(=O)=O)ccc2OC[C@H](C)N(C)C[C@H]1C | x | x | n | n | x | n
CN1C(=O)/C(=C/c2cc(N=Nc3ccccc3)ccc2O)SC1=S | 74 | -52 | x | x | n | n
COc1cc(/C=N/NC(=S)Nc2cccc(C(=O)O)c2)ccc1O | n | n | 81.4 | 79.7 | n | 91.2
O=C(NCc1cccc(F)c1)[C@@H]1[C@@H](CO)[C@@H]2Cn3c(ccc(-c4ccccc4)c3=O)[C@H]1N2CC1CC1 | x | x | n | n | x | n
COc1ccc(S(=O)(=O)Nc2ccc3c(c2)C(=O)N([C@H](C)CO)C[C@H](C)[C@H](CN(C)S(=O)(=O)c2ccc(C)cc2)OCCCC[C@H](C)O3)cc1 | x | x | n | 72 | x | n
SMILES | CF NFkB inh | KKLEB tox | EWS-Fli inh | PAX8 reporter | Shn3 3UTR inh | LGR2 antag
COc1ccc([Si](C)(C)[C@@H]2[C@@H](CCO)O[C@]3(C(=O)N4c5c(cc(OC)cc53)C(C)=CC4(C)C)[C@H]2C)cc1 | x | x | n | 106 | x | x
O=C(NC1CCCCC1)C(c1ccc(F)cc1)N(Cc1cccs1)C(=O)CN1C(=O)c2ccccc2S1(=O)=O (stereo unspecified) | 59 | -75 | x | x | n | n
COC(=O)C1CCC(=O)N1C(c1ccc(OC)cc1)c1cc(OC)c(OC)c(OC)c1 (stereo unspecified) | 52.3 | n | n | 75.5 | n | n
CC(C)N1CCN(c2ccc(OC[C@H]3CO[C@](Cn4cncn4)(c4ccc(Cl)cc4Cl)O3)cc2)CC1 | n | n | n | n | n | n
Cc1ccc(CNC(=O)c2ccc3nc4[nH]c5ccccc5c4nc3c2)cc1 | x | x | x | n | x | n
Cc1noc(C)c1NC(=O)N(C)C[C@@H]1OCCCC[C@H](C)Oc2ccc(NC(=O)Nc3ccccc3)cc2C(=O)N([C@@H](C)CO)C[C@H]1C | x | x | x | x | x | n
O=C(C[C@H]1CC[C@H]2[C@@H](COC[C@H](O)CN2C(=O)Nc2ccc(C(F)(F)F)cc2)O1)NC1Cc2ccccc2C1 | x | x | n | 73.6 | x | n
C[C@H]1CN([C@@H](C)CO)S(=O)(=O)c2ccc(C3=CCCCC3)cc2O[C@H]1CN(C)Cc1ccccn1 | x | x | n | n | x | n
CC=Cc1ccc2n(c1=O)C[C@@H]1[C@@H](CO)[C@H](C(=O)N(C)C)[C@H]2N1CC1CCOCC1 (mixture of isomers) | x | x | n | x | x | n
COc1ccc(S(=O)(=O)NCc2ccccn2)cc1NC(=O)c1ccccc1C | n | n | 60 | n | n | n
C[C@@H]1CCCCO[C@@H](CN(C)C(=O)CCCN(C)C)[C@H](C)CN([C@@H](C)CO)C(=O)c2cc(NC(=O)Nc3cccc4ccccc34)ccc2O1 | x | x | n | n | x | n
COc1ccc(NC(=O)N(C)C[C@H]2Oc3c(NC(=O)c4ccncc4)cccc3C(=O)N([C@@H](C)CO)C[C@@H]2C)cc1 | x | x | n | n | x | n
Cc1ccc(S(=O)(=O)N(C)C[C@@H]2Oc3ccc(NC(=O)Nc4ccc5c(c4)OCO5)cc3CC(=O)N([C@@H](C)CO)C[C@@H]2C)cc1 | x | x | 63.4 | n | x | n
O=C(O)C1Cc2ccccc2CN1S(=O)(=O)c1ccc(Cl)cc1 (stereo unspecified) | 59 | -78 | n | n | n | x
COc1ccc(CC(=O)NCc2ccc(-n3cccc3)cc2)cc1OC | n | n | 60 | n | n | n
CC12CCC(C/C1=N\N=C1\NC(=O)/C(=C\c3ccc(Cl)cc3)S1)C2(C)C (stereo unspecified) | 89 | -94 | n | n | n | n
C[C@@H]1CCCCO[C@@H](CN(C)C(=O)Nc2ccc(C(F)(F)F)cc2)[C@@H](C)CN([C@H](C)CO)C(=O)c2cc(NS(=O)(=O)c3ccc(F)cc3)ccc2O1 | x | x | x | 66.3 | x | n
